This is an account of results in ChEMBL document CHEMBL5308541, “MAIP: An Open-Source Tool to Enrich High-Throughput Screening Output and Identify Novel, Druglike Molecules with Antimalarial Activity” (ACS Med Chem Lett, 2023).

The whole screen tested about 150,000 compounds, of which about 540 (0.36%) showed an effect of 50% or more. This is one part of a sample in which strong results are shown more often than they occur.

In the assay the test system is Plasmodium falciparum. Briefly: Primary screen in NF54 nanoGlo assay, in single point, at 2uM, 72h; a lower Z score goes with more inhibition. In kind it is functional, Erythrocyte. The settings on record: timepoint 72 hour.
As for `CN1CCC(N(Cc2ccccc2)C(=O)c2cc3cnccc3[nH]2)CC1`, the “% Inhibition” value was 52% and the Z score was -7.83.
For `O=C(NCC1CC1)c1cc2c(OCc3ccc(Cl)cc3)cccc2[nH]1` the same measures were 51% and -9.
In the case of `O=C(NC1CNCCC1O)c1cc2c(Cl)cccc2[nH]1` (stereo not drawn), the “% Inhibition” value is on record as -3% and the Z score is given as 0.71.
For `Cc1cc(N2CCC(N(C)Cc3nc4ccc(F)cc4[nH]3)CC2)ncn1` the same measures were -13% and 2.24.
For `CCOc1ccc2nc(CN(CC)CC3CCN(C4CCN(C)CC4)CC3)ccc2c1` the same measures were 80% and -13.89.
For `c1ccc(CCC23CN(Cc4ccccn4)CC2CN(Cc2ccns2)C3)cc1` (stereo not drawn) the same measures were 86% and -17.09.
As for `Cn1cc(CC(=O)N2CC3CN(Cc4ccns4)CC3(CO)C2)c2ccccc21` (stereo not drawn), the “% Inhibition” value is recorded as -3% and the Z score was 0.46.
Turning to `C[C@@H](c1cc2ccccc2o1)N(C)CCC(=O)N1CCN(c2ccc(F)cc2)CC1`, the “% Inhibition” value is -2% and the Z score was 0.48.
On the same counts, the results for `O=C(c1ccnc2ccccc12)N1CCN(C2CCOCC2)CC1` are -6% and 0.98.
For `O=C1CN(C(=O)c2ccnc3ccccc23)CCN1Cc1ccccc1F` the same measures were 68% and -13.41.
For the compound `CN(CC(=O)N[C@H]1CCCN(c2cnccn2)C1)C1CCNCC1`, the “% Inhibition” value is on record as -7% and the Z score is listed as 1.05.
On the same counts, the results for `Cc1noc(-c2ccnc(NC[C@@H](c3ccccn3)N3CCOCC3)c2)n1` are 95% and -18.79.
For `Cc1noc(-c2ccnc(NC[C@H]3CCN(CC(F)(F)F)C3)c2)n1` the same measures were 2% and -0.25.
On the same counts, the results for `Cc1noc(-c2ccnc(NCCc3coc(-c4ccccc4)n3)c2)n1` are 0% and -0.05.
On to `CC(C)N1CCN(c2cccc(Nc3ncccn3)c2)CC1`, for which the “% Inhibition” value is recorded as 5% and the Z score is reported as -1.03.
On the same counts, the results for `Cc1cccc(Nc2ccnc(Nc3ccc(N4CCN(C)CC4)cc3)n2)c1` are 89% and -13.46.
For `c1cc(Nc2ccnc(C3CC3)n2)cc(N2CCCCCC2)c1` the same measures were -1% and 0.19.
On the same counts, the results for `Cc1cnccc1NCCNCc1cccc(OCCCCN2CCOCC2)c1` are 95% and -20.36.
`CCN(CCN1CCCCCC1)C(=O)NCCNc1ccncc1C`: the “% Inhibition” value is -11% and the Z score was 2.32.
Take `Cc1cnccc1NCCNCc1cnc(N2CCCCC2)nc1`: the “% Inhibition” value is 57% and the Z score is given as -12.25.
On the same counts, the results for `Cc1cnccc1NCCNc1ncc(F)c(N2CCCC2)n1` are 25% and -3.87.
For `CN(CCCNc1nccc2ncncc12)CC(F)(F)F` the same measures were -2% and 0.32.
For `Cc1cccc(-c2cccc(N3CCC(NC[C@H]4CCC(=O)N4)CC3)c2)c1` the same measures were 1% and -0.25.
`Cc1cccc(-c2cccc(N3CCC(NCc4cc(C)[nH]n4)CC3)c2)c1`: the “% Inhibition” value was -7% and the Z score amounted to 1.27.
On the same counts, the results for `Cc1ccccc1-c1cccc(N2CCC(NCC3CCNCC3)CC2)c1` are 98% and -19.56.
In the case of `NC(=O)C1CCN(CCCNc2ncnc3ccccc23)CC1`, the “% Inhibition” value worked out at 14% and the Z score is -2.8.
For `Cc1cccc2c(NCCCCN3CCN(CCO)CC3)ncnc12` the same measures were -12% and 1.79.
Take `CCc1ccc2ncnc(NCCCN3CCN(CCO)CC3)c2c1`: the “% Inhibition” value was 65% and the Z score was -12.99.
For `Cc1ccc(-c2cccc3c(C(=O)NCCCN4CCC(N5CCCCC5)CC4)cc(C)nc23)cc1` the same measures were 98% and -16.9.
For `Cc1cc(O)c2cccc(-c3cccc(C(=O)NCCCN4CCCC4)c3)c2n1` the same measures were -1% and 0.22.
On to `Cc1cnccc1NCCNC1CCN(C(=O)[C@@H]2CCCO2)CC1`, for which the “% Inhibition” value is -9% and the Z score amounted to 1.97.
For `Cn1cncc1[C@@H]1CNC[C@H]1CNC(=O)c1ccccc1NC1CCCCC1` the same measures were 75% and -14.83.
On the same counts, the results for `COC(CN(Cc1nc(N)nc(Nc2ccc(C)cc2)n1)Cc1nc(N)nc(Nc2ccc(C)cc2)n1)OC` are 85% and -18.33.
On the same counts, the results for `CN(C)CCn1ncc(C(=O)NC2CCN(CC3CCCC3)CC2)c1-c1ccccc1` are 0% and 0.06.
For `CCOc1cc(C(=O)NC2CCN(CC3CCCC3)CC2)cc(-c2ccccc2)c1OC`, the “% Inhibition” value came to 71% and the Z score is -12.46.
On the same counts, the results for `Cc1ccc2cc(CNC[C@H]3CCN(C4CC4)C3)ccc2n1` are 0% and 0.09.
For `CCc1ccc2nc(NC[C@H]3CCCN3C)cc(C)c2c1` the same measures were -2% and 0.32.
For `Cc1ccc2nc(NC[C@H]3CCN(C4CC4)C3)cc(C)c2c1` the same measures were 55% and -8.34.
With `Nc1nnc(CCCNc2nccc(-c3ccncc3)n2)s1`, the “% Inhibition” value is recorded as -9% and the Z score was 1.91.
For `COc1ccnc(NCCCc2nc(-c3ccncc3)cs2)n1` the same measures were 69% and -13.68.
For `c1ccc2c(Nc3ccc4[nH]cnc4c3)c3ccccc3nc2c1` the same measures were 98% and -19.44.
For `Clc1cc(Nc2c3ccccc3nc3ccccc23)ccc1Oc1ccc2ccccc2c1Cl` the same measures were -10% and 1.68.
On to `Oc1ccc(OC(F)(F)F)cc1-c1ccc2nccn2n1`, for which the “% Inhibition” value is listed as 86% and the Z score is on record as -17.13.
For `CC(C)Nc1cc(-c2cc(OC(F)(F)F)ccc2O)ncn1` the same measures were 1% and -0.31.
For the compound `c1ccc(CNc2ccc(-c3noc(C45CCCN(CCC4)C5)n3)cn2)cc1`, the “% Inhibition” value is 81% and the Z score is -17.51.
For `c1cc(-c2noc(C34CCCN(CCC3)C4)n2)cc(-n2ccnc2)c1` the same measures were 9% and -1.87.
On the same counts, the results for `c1ccc(-c2nc3c(c(NCCNc4ncccn4)n2)CCC3)nc1` are 41% and -7.15.
On the same counts, the results for `Cc1cc(F)ccc1CNc1ccc(N2CCN(C)CC2)nc1` are 3% and -0.45.
Take `OC1(Cn2ccnc2)CCN(Cc2ccnc3ccccc23)CC1`: the “% Inhibition” value is -5% and the Z score is reported as 0.98.
For `Cc1c(CN2CCC(O)(Cn3ccnc3)CC2)[nH]c2c(Cl)cccc12` the same measures were 95% and -16.38.
For `CCn1cc(-c2cccc(C(=O)N[C@@H](C)CN3CCc4ccccc4C3)c2)cn1` the same measures were 53% and -10.47.
`CNC(=O)c1ccc(C(=O)Nc2nc(C3(C)CC3)ns2)cn1`: the “% Inhibition” value turned out to be 23% and the Z score was -4.92.
For `COCCC(=O)NC1COCC1Cc1ccnc2ccccc12` (stereo not drawn) the same measures were 1% and -0.24.
In the case of `Cc1cc(C)c(C)c(S(=O)(=O)NC2COCC2Cc2ccncc2)c1C` (stereo not drawn), the “% Inhibition” value was 0% and the Z score is -0.02.
For `CCCC(=O)NC1COCC1Cc1ccncc1` (stereo not drawn) the same measures were 82% and -16.24.
`CNc1nc(N2CCN(CC(=O)NC3CCCCC3)CC2)nc2ccccc12`: the “% Inhibition” value is reported as 80% and the Z score was -14.07.
For `Cc1nc(N2CCN(CC(=O)NC3CCCCC3)CC2)c2cc[nH]c2n1` the same measures were -11% and 2.32.
On the same counts, the results for `CCN1CCC[C@@H]1CN(CCN(C)C)C(=O)c1ccc(-c2cncnc2)cc1F` are 2% and -0.24.
For `N[C@H]1CC[C@@H](NC2CCN(c3ccc(F)c(F)c3)CC2)CC1`, the “% Inhibition” value was 53% and the Z score was -9.21.
With `Fc1ccc(N2CCC(N[C@@H]3COC4(CCNCC4)C3)CC2)cc1F`, the “% Inhibition” value was found to be 23% and the Z score is given as -4.05.
For the compound `CCc1ccc(Nc2nc(C(=O)NCCc3c[nH]cn3)nc3ccccc23)cc1`, the “% Inhibition” value came to 7% and the Z score is listed as -1.15.
On the same counts, the results for `COc1ccc(-c2cncc(C(=O)NCC3CCN(CCN(C)C)CC3)c2)cc1` are 94% and -16.22.
For `COCCN1CCC(CN(C)C(=O)c2ccc(-c3cncc(N)c3)cc2)CC1` the same measures were 2% and -0.4.
For `Cc1cc(O)c(Cl)cc1-c1cccc2c(N)ccnc12` the same measures were 82% and -14.53.
As to `Cc1cc(O)c(Cl)cc1-c1ccc2nccc(N)c2c1`, the “% Inhibition” value is reported as 91% and the Z score is given as -15.94.
With `Cc1cc(O)c(Cl)cc1-c1ccc2ncnc(N)c2c1`, the “% Inhibition” value is recorded as -5% and the Z score stood at 0.82.
On the same counts, the results for `Cn1ccc2c(-c3cccc4c(N)ccnc34)ccnc21` are 6% and -1.24.
On the same counts, the results for `Cc1cc(O)c(Cl)cc1-c1ncnc2[nH]ccc12` are 1% and -0.29.
On the same counts, the results for `OC[C@H](CNCc1cc2ccc(F)cc2[nH]1)c1ccccc1Cl` are 41% and -6.28.
Regarding `O[C@@H](CNCc1cc2cc(Cl)c(Cl)cc2[nH]1)c1ccc(F)cc1`, the “% Inhibition” value stood at 76% and the Z score is -13.27.
On the same counts, the results for `CC(CNc1nc(NCC(C)N2CCOCC2)c2cc(Cl)ccc2n1)N1CCOCC1` (stereo not drawn) are 78% and -13.62.
On the same counts, the results for `CCN1CCN(CCOc2ccccc2CN(C)Cc2cccc3cnccc23)CC1` are 7% and -1.54.
On the same counts, the results for `CN1CCN(CCOc2ccccc2CN(C)Cc2cc3cc(F)ccc3[nH]2)CC1` are 73% and -14.51.
As to `c1cc(N2CCOCC2)nc(C2CCN(CC34CNCC3C4)CC2)n1` (stereo not drawn), the “% Inhibition” value was -8% and the Z score amounted to 1.26.
On the same counts, the results for `COc1ccc(-c2ccnc(C3CCN(c4ccnc(C#N)n4)CC3)n2)cc1` are -1% and 0.14.
For `c1ccc(-c2ccnc(C3CCN(CC45CNCC4C5)CC3)n2)cc1` (stereo not drawn), the “% Inhibition” value is on record as 89% and the Z score is listed as -13.57.
In the case of `C[C@H]1CN(C2CCOCC2)CCN1C(=O)NCc1cccc(-c2cccnc2)c1`, the “% Inhibition” value is recorded as -1% and the Z score is given as 0.29.
On the same counts, the results for `O=C(NCc1cccc(-c2cccnc2)c1)N[C@H]1CCN(C2CCCCC2)C1` are 51% and -7.77.
For `CC(C)c1ccc(-c2nc(CN3CCCCC3)cc(CN3CCCCC3)c2O)cc1` the same measures were 90% and -15.77.
For `Cc1ccc(Nc2ncc(-c3ccc(Cl)c(OC(F)(F)F)c3)cn2)cc1` the same measures were -5% and 1.
Take `CCN1CCN(c2ccc(CNCc3cccc(O)c3)cc2F)CC1`: the “% Inhibition” value was 90% and the Z score is on record as -19.29.
On the same counts, the results for `CN1CCCN(Cc2ccc(CNCc3cccc(O)c3)cc2)CC1` are 17% and -3.36.
Regarding `Cc1nc2ccccc2c(O)c1CC[C@H](C)NC1CCNCC1`, the “% Inhibition” value is -3% and the Z score was found to be 0.51.
For `CCCCN(C)C[C@@H](C)NC(=O)CCCN1CCN(c2ccccc2)CC1` the same measures were -5% and 1.09.
